Compound activity: PubChem BioAssay, National Center for Advancing Translational Sciences (NCATS)
VP16 counter = counter-screen for ROR gamma inhibitors: Gal4-VP16 reporter; Drosophila S2 Gal4-VP16 UAS-luciferase, luminescence, 20 h; Potency, µM (top dose mostly 53.6 µM), for inactives: at the top dose activity, negative = inhibition, usual class: inhibitors; actives 3.5% (n = 310,000); AID 2546;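 also: Gal4-VP16 expression switched on by copper sulfate through the metallothionein promoter; % is scaled to controls: 0 for no effect and ±100 for the full control effect; nearly all actives have a fitted effect of over 50% in size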
Epigenetic reg = derepresses silenced GFP reporter in murine cells; murine LDR cells, GFP reporter derepression, 30 h; Potency, µM (series often up to 53.9 µM), for inactives: top-dose GFP activation, actives largely listed as activators; actives 0.2% (n = 280,000); AID 1865; also: % of control where 0% means no effect; nearly all actives have a fitted effect of over 60% in size
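Readout is the number of GFP-expressing murine LDR cells, counted by cytometry following washing. Cells were treated with compound for 30 h at 37 C; the stably integrated CMV-GFP locus is normally silent.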
ClpP mod = qHTS Assay for Activators of ClpP; ATP-dependent Clp protease proteolytic subunit (Bacillus subtilis (strain 168)), P80244; purified B. subtilis ClpP, FRET peptide cleavage, 20 min; Potency, µM (doses to about 57.5 µM), without a hit: top-dose activity change, negative = active; actives 1.9% (n = 340,000); active = well fitted falling curve with a large enough effect; inconclusive = small, poorly fitted or top-dose-only effect; inactive = no such curve, though single readings can be large or run the other way; also: the source files actives as falling curves though it sought activators and does not explain the sign; nearly all actives have a fitted effect of over 65% in size
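FRET quenching reversal measured ClpP activation: 10 microg/mL B. subtilis ClpP at pH 8 with the FRET-FV decapeptide, read at 430 nm after 320 nm excitation. The 20-min minus 0-min signal was scaled between DMSO/no-enzyme wells and ADEP (5.8 microM final).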
Sfp PPTase inh = blocks B. subtilis Sfp PPTase activity; Q9F4F7; Biochemical Sfp PPTase activity, qHTS; Potency, µM, for the others: largest response in the series, negative = inhibition, most hits filed as inhibitors; actives 3.5% (n = 310,000); AID 1490;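 also: the enzyme is Sfp with the accession as filed and its product quenches rhodamine fluorescence; 0% = enzyme reaction without inhibitor and -100% = no enzyme wells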
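Sfp 15 nM + cpd, 15 min RT; start w/ rhodamine-CoA 5 uM, BHQ-2-YbbR 12.5 uM (final); 50 mM Hepes pH 7.6, 10 mM MgCl2, 0.01% NP-40, 0.01% BSA; read 525/598 nm at 0 and 30 min.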
RORgamma inh = blocks mouse ROR gamma transcriptional activity. actives 5.4% (n = 310,000). Potency, µM (doses to about 53.6 µM), without a hit: top-dose activity change, negative = inhibition, actives largely listed as inhibitors. Drosophila S2 Gal4-RORgamma UAS-luciferase reporter, 20 h. AID 2551; also: % is scaled to controls: 0 for no effect and ±100 for the full control effect; nearly all actives have a fitted effect of over 60% in size
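In this cell-based reporter format, copper sulfate (700 uM final) drives Gal4–ROR gamma fusion expression from a metallothionein promoter in Drosophila Schneider cells; compounds preincubated 1 hr, reporter read after 20 hr at ambient temperature.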
PINK1 expr mod = modulators of PINK1 expression; PINK1 immunofluorescence, high-content cytometry, 24 h; Potency, µM (titrated, usually from 76.6 µM), inactives show at the top dose activation (PINK1 increase), most hits filed as activators; actives 0.2% (n = 410,000); AID 624263; active = well fitted activation curve with a large enough effect; inconclusive = small, poorly fitted or top-dose-only effect; cell line not stated here; also: % of control where 0% means no effect; nearly all actives have a fitted effect of over 65% in size
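Cells are seeded, rested 12 hours, then given compound at five concentrations or DMSO for 24 hours. After fixation, blocking and antibody staining, PINK1 amount and mitochondrial localization are scored; CCCP serves as control.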
Starred values were filed as active, the others as inactive; ? = inconclusive; · = no result given; [ ] = another dose, or the depositor's remark. Shown are actives, neighbours in structure and some others; about 8.1% of the full set was active somewhere. Unless noted, calls follow the shape of the dose curve; as a rule, active = well fitted curve in the direction sought with a large enough effect; inconclusive = small, poorly fitted or top-dose-only effect, or another doubt; inactive = no such curve, though single readings can be large; an effect the other way counts as inactive or inconclusive. Potency is read from the fitted curve at half-maximal effect.

SMILES | VP16 counter | Epigenetic reg | ClpP mod | Sfp PPTase inh | RORgamma inh | PINK1 expr mod
COc1ccc(/C=C2\C(=O)NC(=S)N2C(=O)c2ccc(F)cc2)cc1 | 11µM* | ? | -1% | ? | 8.9µM* | 7%
COc1ccc(CN2CCc3nnc(CCc4ccccc4)n3CC2)c(OC)c1C | · | · | · | · | · | 0%
O=C(N[C@@H]1c2ccccc2C2(CCN(C(=O)c3cc4ccccc4oc3=O)CC2)[C@H]1O)c1cccnc1 | · | · | · | · | · | 1%
O=C(CN1C(=O)COc2ccc(S(=O)(=O)N3CCCC3)cc21)N1CCN(c2ccccc2F)CC1 | · | 2% | -1% | · | · | 0%
CCOC(=O)c1cc(-c2ccc(OC(F)F)cc2)nc2c1c(=O)[nH]c(=O)n2C | -11% | 1% | 3.5µM* | -1% | -2% | 1%
Cc1ccc(C=NNC(=O)c2cc(-c3cccnc3)nc3ccccc23)o1 | · | · | · | · | · | 8%
Cc1ccc2c(=O)c(C(=O)c3cccc(Cl)c3)cn(CC(=O)Nc3ccc4c(c3)OCCO4)c2n1 | · | 11% | 4% | · | · | 4%
C=CCn1c(COc2ccc(CC)cc2)nnc1SC/C(O)=C(\C#N)c1nc2ccccc2[nH]1 | ? | 0% | 50% | 7% | 11µM* | 0%
CC(=O)c1ccc(NC(=S)NNC(=O)NC2CCCCC2)cc1 | ? | -6% | · | 16µM* | ? | 2%
O=C(O)COc1ccc2nsnc2c1Cl | -5% | 0% | 14µM* | 11% | 1% | 2%
Cc1cc(C)c(S(=O)(=O)Nc2cccc(-c3cn4ccccc4n3)c2)c(C)c1 | · | -1% | 28µM* | · | · | 2%
NCCCCCCNS(=O)(=O)c1ccc2c(Cl)cccc2c1 | 28µM* | 4% | -1% | -19% | ? | 2%
Cc1ccc2ncc(C)c(/C=C/c3ccc(N(C)C)cc3)c2c1 | · | · | 1% | · | · | ·
Cc1cc2c(cc1S(=O)(=O)NCc1ccc(F)cc1)OCCN2C | · | 0% | -7% | · | · | 4%
O=[N+]([O-])c1ccc(NC2CCN(Cc3ccccc3)CC2)c([N+](=O)[O-])c1 | 15% | -1% | 2% | 13% | 3% | -2%
CCOc1ccccc1OCC(=O)Nc1nc2ccccc2[nH]1 | ? | 3% | · | 14% | 5.6µM* | 2%
COc1ccc(N2CCN(c3ccc(N4C(=O)COCC4=O)cc3[N+](=O)[O-])CC2)cc1 | -23% | -1% | 28µM* | 12% | 15% | 2%
CCN(CC)c1ccc(/C=C/C2=C3C=CC=CC3NC=C2)cc1 (centres undefined) | · | · | -4% | · | · | 1%
COc1ccc2nc(NC(=O)C(NS(=O)(=O)c3cccc4nsnc34)C(C)C)sc2c1 (centres undefined) | 11µM* | ? | 5% | 18% | ? | 7%
NC(=O)CSc1nnc(-c2ccc(S(=O)(=O)N3CCCC3)cc2)n1Cc1ccco1 | 0% | 1% | -4% | ? | 22% | 5%[38.3 µM]
COc1cccc(COc2ccc3c(C)c(Cc4ccccc4)c(=O)oc3c2)c1 | · | · | 13µM* | · | · | -1%
COc1ccc(CNC(=O)CSc2ncc(S(=O)(=O)c3ccc(C)c(Cl)c3)c(=O)[nH]2)cc1 | · | 10% | -1% | · | · | 0%
C=CCn1c(=NC(=O)c2sc3ccccc3c2Cl)sc2cc(S(N)(=O)=O)ccc21 | ? | -1% | 25µM* | -10% | ? | ?
CCC(=O)NC(c1ccco1)c1cc(Br)c2cccnc2c1O (centres undefined) | · | · | · | · | · | 4%
O=C(/C=C/c1ccco1)Nc1cccc(C(=O)Nc2ccccc2C(=O)O)c1 | -3% | 5% | 2% | 56µM* | -2% | 0%
SMILES | VP16 counter | Epigenetic reg | ClpP mod | Sfp PPTase inh | RORgamma inh | PINK1 expr mod
S=C(N/N=C/c1cccs1)NC1CC2CCC1C2 (centres undefined) | 3.2µM* | 1% | · | 23% | 0.79µM* | 7%
Cc1ccccc1C(=O)NC(=S)N(C)CCc1ccccn1 | ? | 0% | · | -17% | 7.1µM* | -2%
N#C/C(=N\Nc1cccc2ccccc12)c1nnc2n1CCCCC2 | 3.2µM* | 1% | 1% | ? | ? | ?
CC1CCN(S(=O)(=O)c2ccc3c(c2)N(CC(=O)NC(C)c2ccccc2)C(=O)CS3)CC1 (centres undefined) | · | 2% | 0% | · | · | 1%
CCn1c(=O)c(C(=O)NCc2ccccn2)c(O)c2ccccc21 | 7.1µM* | -4% | -22% | 9% | 3.2µM* | -1%
O=C(Nc1ccc2[nH]ccc2c1)c1ccc(F)cc1 | ? | -1% | -1% | 11% | 11µM* | 5%
Cc1ccc(-n2ncc3c(NC4CCCCC4)ncnc32)cc1C | · | 3% | -17% | · | · | 1%
